Among the data in PubChem BioAssay AID686970 (National Center for Advancing Translational Sciences (NCATS), 2013) are Potency values, retold here.

SMILES strings stand for the structures. Screen size: about 360,000 compounds; about 6,000 (1.7%) were called active. A call without a number means that no potency is given here. Not shown: some 8% with an inconclusive outcome. The call rests on the fitted dose curve; in most records, active means well fitted cell-killing curve with a large enough effect; inconclusive means small, poorly fitted or top-dose-only effect, or effect the other way; inactive means flat fitted curve, though single readings scatter. For the sample, actives were picked, then their nearest neighbours and some compounds at random.
Potency means the concentration at half of the fitted maximal effect.

This experiment in a line: qHTS for induction of synthetic lethality in tumor cells producing 2HG: qHTS for the HT-1080-NT fibrosarcoma cell line.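 Further: NT is the 2HG producing partner of a matched IDH1 knockdown line; nearly all actives have a fitted effect of over 55% in size.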 The following applies: HT-1080-NT fibrosarcoma viability, CellTiter-Glo ATP luminescence, 48 h; series mostly up to 46.1 µM. The gist of the method: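 750 cells/well, RPMI + 5% FBS; 2 h settle, compound pin-transfer, 48 h at 37 degrees C. CellTiter-Glo 10 min RT, luminescence. Normalized to DMSO and media-only wells.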
For `Nc1ncnc2c1ncn2[C@@H]1O[C@H](C(=O)NCC(F)(F)F)[C@@H](O)[C@H]1O`, the Potency result was “inactive”.
Next, `CCOc1ccc(CCN2C(=O)c3cccnc3C2=O)cc1OCC`: “inactive”.
To `O=C(CSc1ccccc1)Nc1nnc(/C=C/c2ccccc2)s1` belongs 23.1 µM (active); to `COc1ccc2c(c1)CCCO[C@]21O[C@H](CCO)C[C@H](O)[C@H]1O`, “inactive”; to `COc1ccc(C)cc1S(=O)(=O)N1CCN(S(=O)(=O)c2cc(C(=O)O)ccc2C)CC1`, “inactive”.
Consider `CN1OC[C@@H]2CN(C(=O)c3cccc4ccccc34)[C@H](c3ccc(N4CCCCC4)cc3)C[C@@H]21`, for which the Potency result was “inactive”.
Turning to `Cc1cc(OCC(=O)Nc2nccs2)c2c(C)c(C)c(=O)oc2c1`, the Potency entry was “inactive”.
Take `CCOC(=O)C1(C)CCCN(C(=O)c2ccc(N(C)C)cc2)C1` (configuration not stated): the Potency result is “inactive”.
Next, `COc1ccc(NC(=O)c2nc(-n3nc(C)cc3C)ccc2Cl)cc1Cl`: “inactive”; `CCCCOC(=O)Nc1nnc(CC(=O)NCc2ccccc2)s1`: 4.11 µM (active).
Next, `Cc1cccc(N(CC(=O)N2CCCC2)S(C)(=O)=O)c1C`: “inactive”.
`Cc1cc(NC(=O)/C=C/C(=O)N(c2ccccc2C)C(C(=O)NC2CCCC2)c2ccc(F)cc2)no1` (configuration not stated): the Potency is 11.2 µM (active).
Next, `COc1ccc(C(CNC(=O)c2ccc(OCc3cscn3)cc2)N2CCCC2)cc1` (configuration not stated): “inactive”.
Next, `O=C(Cc1ccccc1)Nc1ccc(NC(=O)c2cccnc2)cc1`: “inactive”; `COc1ccc(C2Nc3ccc(NC(=O)COC(C)=O)cc3C(=O)N2Cc2ccccc2)cc1COc1ccc(NC(C)=O)cc1` (configuration not stated): “inactive”; `CCc1nc2c(OCCc3cccc(OC)c3)cccn2c1N(C)C(=O)c1ccc(C)cc1`: “inactive”.
To `CCOC(=O)N1CCN(C(=O)c2ccccc2N(Cc2ccccc2)S(=O)(=O)c2ccc(OC)cc2)CC1` belongs 3.26 µM (active); to `C[C@@H]1CN([C@H](C)CO)C(=O)c2cc(Br)cnc2O[C@@H]1CN(C)Cc1cncnc1`, “inactive”; to `O=C1Nc2ccccc2NC(c2ccc3c(c2)OCO3)=C1N(Cc1ccc(F)cc1)C(=O)c1ccco1`, “inactive”.
Turning to `NC(c1ccccc1)c1csc(NC(=O)Nc2cccc(C(F)(F)F)c2)n1` (configuration not stated), the Potency was 18.4 µM (active).
Take `CCN(CC)CCCSc1nc2ccccc2s1`: the Potency entry was “inactive”.
Next, `COC(=O)c1ccc2nc(-c3cccc(Br)c3)c(Cc3ccccc3C(F)(F)F)n2c1`: “inactive”; `COc1cc2nc(N3CCCN(C)CC3)nc(NC3CC3)c2cc1OC`: “inactive”.
For `Cn1c(=O)c2c(ncn2CCc2ccccc2)n(C)c1=O`, the Potency entry is “inactive”.
To `O=C(NC1CCCC1)C1CCN(C(=O)Nc2cccc(Cl)c2)CC1` belongs “inactive”; to `O=C(NCCOc1ccccc1)N1[C@H]2CC[C@@H]1C=C(c1ccc(F)cc1OCc1ccccc1)C2`, “inactive”; to `O=C(C1CCN(S(=O)(=O)c2cccs2)CC1)N1CCCCCC1`, “inactive”.
To `O=C(Nc1ccc2c(c1)OCCO2)C(C1CC1)N1CCC(Cc2ccccc2)CC1` (configuration not stated) belongs “inactive”; to `CC1(Oc2ccc(Cl)cc2)CCN(Cc2csc3ccccc23)C1` (configuration not stated), “inactive”.
As for `Cc1cc(OCc2ccc(C(=O)Nc3ccc(C(=O)O)cc3)o2)ccc1Cl`, the Potency was 11.6 µM (active).
To `Cc1cc(C)c2c(=O)n3c(nc2c1)C(CC(C)C)NC(=O)c1cc2ccccc2cc1-3` (configuration not stated) belongs “inactive”; to `COc1ccc(-c2nn(-c3ccccc3)cc2C(=O)Nc2nccs2)cc1OC`, “inactive”.
Next, `CCc1nc(C)cn1S(=O)(=O)c1cc(OC)c(C)cc1C`: “inactive”; `Cc1c(C(=O)NCC2CC2)sc(=O)n1Cc1cccc(F)c1`: “inactive”.
Next, `CC(=O)C1C(c2cccc(Oc3ccccc3)c2)NC(=O)NC1(O)C(F)(F)F` (configuration not stated): “inactive”; `Cc1ccc(S(=O)(=O)N2[C@@H](Cc3ccccc3)CO[C@H]2CC(=O)OCc2ccccc2)cc1`: “inactive”.
`Cc1cc(C)c2c(c1)cc(C)c1nnc(SCC(=O)Nc3cc(C)on3)n12`: the Potency was 6.31 µM (active).
Next, `Nc1ncnc2c1ncn2[C@@H]1O[C@H](C(=O)NS(=O)(=O)c2c(Cl)nc3sccn23)[C@@H](O)[C@H]1O`: “inactive”; `Cc1ccc(C(=O)Nc2c(-c3ccccc3)[nH][nH]c2=O)cc1`: “inactive”; `O=S1(=O)CC(N2CCN(Cc3ccccc3F)CC2)CN1Cc1cn(Cc2ccccc2)nn1` (configuration not stated): “inactive”.
To `Cc1ccc(-c2nn(-c3ccccc3)cc2C(=O)Nc2cccc(S(=O)(=O)N3CCOCC3)c2)cc1` belongs “inactive”.
Consider `O=C1c2ccccc2C(c2nc3ccccc3[nH]2)N1c1ccccc1` (configuration not stated), for which the Potency result is “inactive”.
Next, `Cc1ccc(-c2c(N)nc3ncccn23)cc1`: “inactive”; `O=C(OCc1cn([C@@H]2C[C@H](c3ccc(Cl)cc3)N(Cc3cccs3)C[C@H]2O)nn1)c1ccccc1`: “inactive”.
As for `Cc1ccc(NC(=S)N(CCCN2CCCC2)Cc2cccn2Cc2ccc(Cl)cc2)cc1`, the Potency is 23.1 µM (active).
Next, `CC(C)(C)C1CCC(=O)N2CCC[C@]2(c2ccccc2)C1` (some centres not stated): “inactive”; `CCN1CCN(CCNC(=O)c2ccc3c(c2)NC(=O)/C(=C\c2cccc(Cl)c2)S3)CC1`: “inactive”.
As to `Cc1nnc(SC(C)C(=O)c2c[nH]c3ccccc23)n1C1CC1` (configuration not stated), the Potency entry is “inactive”.
To `Cn1c(CC(=O)NNC(=O)c2ccccc2F)nc2ccccc21` belongs “inactive”; to `CCOC(=O)c1cc(-c2sc(NC(=O)c3ccccc3)nc2C)n(CCO)n1`, “inactive”.
Next, `O=C(/C(=C/c1cccc(Cl)c1)c1nc2ccccc2[nH]1)c1ccccc1`: 5.17 µM (active); `FC(F)(F)Oc1ccccc1C(c1nnnn1C1CCCCC1)N1CCN(C/C=C/c2ccccc2)CC1` (configuration not stated): “inactive”; `Cc1cccc(C)c1Cn1c(C)c(C(=O)NCc2cccc(Cl)c2)sc1=O`: “inactive”.
For `COC(=O)c1ccc2c(c1)S(=O)(=O)NC2C` (configuration not stated), the Potency entry was “inactive”.
Next, `COc1ccc(-c2ccc(Nc3ccc(S(=O)(=O)N4CCCC4)cc3)nn2)cc1OC`: 11.2 µM (active).
For the molecule `CCCNC(=O)C1(C)CCN(Cc2csc(-c3ccc(Cl)cc3)n2)C1` (configuration not stated), the Potency result was “inactive”.
Next, `COc1cc([N+](=O)[O-])ccc1NC(=O)COC(=O)CCOc1ccc(C)cc1`: 20.6 µM (active).
To `CC1(C(=O)Nc2cccc3cccnc23)CCN1C(=O)CCC1CCCC1` (configuration not stated) belongs “inactive”; to `O=Nc1c(O)cc(O)c2ccccc12`, “inactive”; to `COc1ccccc1-c1cc(NC(C)=O)c2ncc(-c3ccc(F)cc3)n2c1`, “inactive”.
Next, `CN(C)c1ccc(C2N(C)C(=O)c3ccccc3N2C)cc1` (configuration not stated): “inactive”; `CC1(Cc2ccccc2C#N)C(=O)Nc2ccc(-c3ccc4[nH]ccc4c3)cc21` (configuration not stated): 7.31 µM (active); `COc1ccc(Cl)cc1NC(=O)CN(C)C(=O)c1cn(-c2ccccc2)nc1-c1cccs1`: “inactive”.
Take `CCN(CCCCOC(=O)c1ccc(OC)c(OC)c1)C(C)Cc1ccc(OC)cc1` (configuration not stated): the Potency was 18.4 µM (active).
To `O=C1CCC(=O)N1CCC(=O)N(C(=O)NC1CCCCC1)C1CCCCC1` belongs “inactive”.
Next, `CC(C)c1nccn1S(=O)(=O)c1cc([N+](=O)[O-])ccc1Cl`: “inactive”.
On to `COc1ccc2sc(-c3ccc(N(C)C)cc3)c(-c3ccc4cc[nH]c4c3)c2c1`, for which the Potency entry is “inactive”.
To `C[C@@H]1CN([C@H](C)CO)C(=O)CCCn2cc(nn2)CO[C@H]1CN(C)S(=O)(=O)c1ccc(Oc2ccccc2)nc1` belongs “inactive”; to `O=C(NCc1ccccc1)C1c2ccccc2OCC(=O)N1C1CC1` (configuration not stated), “inactive”.
Next, `CC1(C(=O)NS(=O)(=O)c2ccccc2Cl)CCN1C(=O)c1cccc(F)c1` (configuration not stated): “inactive”; `COc1ccccc1N1CCN(C(=O)c2cc(=O)c3cc(C)cc(C)c3o2)CC1`: 0.0206 µM (active).
To `CCc1nc2ccc(C(=O)Nc3cc(-c4ccccc4)ccc3OC)cn2c1N(CC)CC(=O)N(C)C` belongs “inactive”.
`O=C1/C(=C\c2cccnc2)CN(Cc2ccccc2)C/C1=C\c1cccnc1`: the Potency is 1.3 µM (active).
Turning to `O=C(Nc1cnn(Cc2ccc(Cl)cc2)c1)C1CCCC1`, the Potency result was “inactive”.
To `Nc1c(C(=O)Nc2ccc3c(c2)OCCO3)nnn1Cc1ccccc1` belongs “inactive”.
In the case of `COc1cc(CNc2ncnc3c2ncn3[C@H]2CN(Cc3cccs3)C[C@@H](CO)O2)cc(OC)c1OC`, the Potency entry was “inactive”.
To `CC(=O)C[C@@H]1OC[C@H](CO)N1S(=O)(=O)c1ccc(C)cc1` belongs “inactive”; to `O=C(COC(=O)Cc1ccc(Cl)cc1Cl)NCc1ccco1`, “inactive”.
Next, `CC(C)(O)C(=O)NN(C(=O)c1ccccc1)c1cccc(Br)c1`: “inactive”; `O=C(Nc1ccc(Br)cn1)C1CCN(S(=O)(=O)c2cccs2)CC1`: 9.2 µM (active).
Turning to `O=C(CCC(=O)OCc1ccc(Cl)cc1)Nc1ccccc1`, the Potency result is “inactive”.
To `CCOC(=O)CSC1=C(C#N)C(c2sccc2C)CC(=O)N1` (configuration not stated) belongs 2.51 µM (active); to `O=C(CSCc1ccccc1)Nc1ccccc1`, “inactive”; to `CC1(C(=O)Nc2ccc3c(c2)OCCO3)CN(S(C)(=O)=O)CC(=O)N1Cc1cccc(F)c1` (configuration not stated), “inactive”.
To `CCOC1=C2[C@H]([C@H]3C(=O)N(c4ccccc4)C(=O)[C@H]3C1)[C@@H](c1ccccc1)N(S(=O)(=O)c1ccc(C)cc1)[C@H]2c1ccccc1` belongs “inactive”; to `CN(C)C(=O)COC(=O)c1cccc(S(=O)(=O)N2CC3(C)CC2CC(C)(C)C3)c1` (configuration not stated), “inactive”.
For the molecule `N#Cc1c(NC(=O)CCCl)sc2c1CCCCC2`, the Potency is 23.1 µM (active).
Next, `Cc1ccccc1C(OCC(O)CN1CCCCC1CCO)c1ccccc1` (configuration not stated): “inactive”.
For `Cc1cc(NC(=O)CCC(=O)N(c2ccccc2)C(C(=O)NC2CCCC2)c2ccncc2)no1` (configuration not stated), the Potency result was “inactive”.
To `C[C@@H]1Cn2cnc(C(=O)Nc3ccc(CNC(=O)OC(C)(C)C)cc3)c2C(=O)N1` belongs “inactive”.
With `COC(=O)[C@]12CCCCC=C1N(Cc1ccc3c(c1)OCO3)C(=O)[C@H](CC(=O)NCc1cccs1)C2`, the Potency result was “inactive”.
To `COCCNc1nc(NCc2ccc(NC(C)=O)cc2)c2sccc2n1` belongs “inactive”; to `CC1=CC(C)(C)NC(=S)N1c1ccccc1`, 11.2 µM (active); to `C=CCn1c2c(c3ccccc31)CCC2`, “inactive”.
To `Cc1ccc(NC(=O)N2CCC(C(=O)NCc3ccc(F)cc3)CC2)cc1` belongs “inactive”; to `c1ccc(Cn2nnc3c(N4CCCCC4)ncnc32)cc1`, “inactive”; to `CC(C)c1ccccc1OCC(O)CN(CC(O)COc1cccc2ccccc12)C(C)C` (configuration not stated), 18.4 µM (active).
To `CCCCC(=O)N(C)c1c(CC)nc2c(OCc3ccc(S(C)(=O)=O)cc3)cccn12` belongs “inactive”; to `CCc1nc2c(OCC(=O)C(C)(C)C)cccn2c1N(C)C(=O)c1ccccc1F`, “inactive”; to `CC(NC(=O)c1ccc(N2CCNCC2)c([N+](=O)[O-])c1)C12CC3CC(CC(C3)C1)C2` (configuration not stated), 16.4 µM (active).
Take `NC(=O)CSc1nnc(NC(=O)c2ccc3ccccc3c2)s1`: the Potency result is “inactive”.
Consider `CC1C(=O)N(Cc2cn(CC3CCCCC3)nn2)CCS(=O)(=O)N1Cc1ccc(-c2cccc(N(C)C)c2)cc1` (configuration not stated), for which the Potency entry is “inactive”.
